“And” between values parts separate entries of the source, which are not always exact repeats. Identical values can stand only once. Inconclusive results are not listed. The source holds several records for some structures; these can differ, active in one and inactive in another. The source made the active and inactive calls. Unless noted, calls come from the whole dose curve.

Assay [1] in a line: Nuclear factor erythroid 2-related factor 2/antioxidant responsive element (Nrf2/ARE) small molecule agonists: qHTS cell viability counter screen in human keratinocytes (AID 1919968; active = well fitted curve in the direction sought with a large enough effect in the repeat runs; an effect the other way counts as inactive or inconclusive; note: nearly all actives have a fitted effect of over 55% in size). The procedure, abridged:
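Fluorescence read-out from CellTiter-Fluor after 1 h at 37 C. Wells held HaCaT-derived ARE-luciferase reporter cells (1,500/well) treated 23 h with DMSO-dissolved compounds. Run in the same wells as the luciferase agonist read.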
A general note: Quantitative high-throughput screening tests each substance at several concentrations.

Assay [2] in a line: Nuclear factor erythroid 2-related factor 2/antioxidant responsive element (Nrf2/ARE) small molecule agonists: luciferase reporter gene qHTS assay in human keratinocytes (AID 1919969). Note: nearly all actives have a fitted effect of over 35% in size. Note: potency is the fitted concentration of half-maximal effect. For orientation: Reporter assays use an easily measured gene product as a stand-in for the process of interest.
The target of assay [3] is Gonadotropin-releasing hormone receptor (Homo sapiens) (UniProt P30968). Briefly: Human gonadotropin-releasing hormone receptor (GnRHR) small molecule agonists, calcium flux assay in GnRHR-HEK293 cells (AID 1920063). Note: nearly all actives have a fitted effect of over 35% in size. The procedure, abridged: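 Calcium-dye fluorescence, Ex/Em=480/540, recorded every 1 sec over 3 min after compound addition to GnRHR-HEK293 cells. Cells had been seeded 18 hours earlier and dye-loaded for 1 hour at 37 C. Fifteen concentrations, triplicates.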
Sequence of Gonadotropin-releasing hormone receptor (Homo sapiens) (P30968 whole entry, looked up): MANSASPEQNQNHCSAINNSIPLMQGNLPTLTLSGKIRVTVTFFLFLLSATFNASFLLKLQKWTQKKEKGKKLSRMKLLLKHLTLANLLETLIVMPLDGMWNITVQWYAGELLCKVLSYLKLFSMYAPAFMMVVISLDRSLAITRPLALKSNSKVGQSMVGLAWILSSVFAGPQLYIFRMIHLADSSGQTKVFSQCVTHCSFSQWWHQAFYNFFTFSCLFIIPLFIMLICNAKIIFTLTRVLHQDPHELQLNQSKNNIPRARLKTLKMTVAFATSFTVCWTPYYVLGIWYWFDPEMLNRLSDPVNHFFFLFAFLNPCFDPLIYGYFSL
On the technique in general: A change in cytosolic calcium serves as a functional read-out for many receptors and channels.

Assay [4] has as its target KiSS-1 receptor (Homo sapiens) (UniProt Q969F8). Description: Human kisspeptin (KISS1R) small molecule agonists, calcium flux assay in KISS1R-HEK293 cells (AID 1920064; active = well fitted curve in the direction sought with a large enough effect in the repeat runs; an effect the other way counts as inactive or inconclusive). The procedure, abridged: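 Calcium flux read-out: kinetic fluorescence at Ex/Em=480/540, 1 s intervals over 3 min, after pin-tool compound addition to dye-loaded KISS1R-HEK293 cells. Fifteen concentrations, triplicates.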

Assay [5] is described as follows: G protein-coupled receptor (GPCR) small molecule agonists, calcium flux assay: HEK293 wild type cell line counter screen (AID 1920065). The procedure, abridged:
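Agonist mode; 18 h seeding at 37 C, 1 h dye load at 37 C; compounds pinned from DMSO, ATP as positive control; kinetic fluorescence 480/540 nm, 3 min, 1 s reads; 15 concentrations, triplicate.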

Assay [6] in a line: p53 small molecule agonists, cell-based qHTS assay with human liver microsomes: qHTS cell viability counter screen (AID 1963579). Note: nearly all actives have a fitted effect of over 45% in size. Note: potency is the fitted concentration of half-maximal effect. The procedure, abridged:
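In this multiplexed counter screen, the reporter plates were subsequently treated with CellTiter-Glo so that cell viability, reflected by luminescence, could be recorded for p53RE-bla cells dosed 16 h with compounds under microsomal activation (HLM and NADPH).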

Assay [7] in a line: p53 small molecule agonists, cell-based qHTS assay with rat liver microsomes: qHTS cell viability counter screen (AID 1963580). Note: nearly all actives have a fitted effect of over 45% in size. The procedure, abridged:
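After the beta-lactamase ratio was read, CellTiter-Glo was added to the same wells and luminescence measured at 30 min; cells had been treated 16 h at 37 C with compounds, rat liver microsomes and NADPH (0.5 mg/mL final each).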

Assay [8] is described as follows: p53 small molecule agonists, cell-based qHTS assay: qHTS cell viability counter screen (AID 1963581). Note: nearly all actives have a fitted effect of over 45% in size. Note: potency is the fitted concentration of half-maximal effect. A digest of the protocol: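 Cytotoxicity read-out: ATP-based luminescence (CellTiter-Glo, 30 min RT) measured in the same wells as the p53 reporter assay, HCT-116 p53RE-bla cells, 16 h compound exposure at 37 C.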
Assay [9] has as its target 5-hydroxytryptamine receptor 2A (Homo sapiens) (UniProt P28223). Description: 5-hydroxytryptamine receptor 2A (HTR2A) small molecule antagonists, cell-based qHTS assay (AID 1963586). Note: nearly all actives have a fitted effect of over 45% in size. The procedure, abridged:
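CHO cells stably expressing human HTR2A were plated for 18 h at 37 C, then loaded with calcium dye for 1 h. Compounds were preincubated 5 min at room temperature before DOI (4 nM solution) was added. Kinetic fluorescence was read for 3 min.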

The target is the same in assay [10]. Briefly: 5-hydroxytryptamine receptor 2A (HTR2A) small molecule agonists, cell-based qHTS assay (AID 1963587). Note: nearly all actives have a fitted effect of over 30% in size. A digest of the protocol: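 CHO cells stably expressing human HTR2A, plated 18 h, loaded with calcium dye 1 h at 37 C. Agonist mode: compounds added and intracellular calcium fluorescence recorded kinetically for 2 min at 1 sec intervals.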
The target in assay [11] is Muscarinic acetylcholine receptor M1 (Homo sapiens) (UniProt P11229). Description: Cholinergic receptor muscarinic 1 (CHRM1) small molecule antagonists, cell-based qHTS assay (AID 1963588). Note: nearly all actives have a fitted effect of over 40% in size. The procedure, abridged:
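Compounds were tested at 15 concentrations in three independent runs. Dye-loaded CHRM1-CHO cells were exposed 5 min at room temperature before stimulation by acetylcholine added at 50nM. Intracellular calcium was read kinetically on FDSS for 3 min.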

Assay [12] has the same target. Briefly: Cholinergic receptor muscarinic 1 (CHRM1) small molecule agonists, cell-based qHTS assay (AID 1963589). Note: nearly all actives have a fitted effect of over 35% in size. A digest of the protocol:
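Calcium flux read-out: kinetic fluorescence at 1 sec intervals after pin-tool compound addition to dye-loaded CHRM1-CHO cells (human M1). Agonist mode; 15 concentrations tested in triplicate independent runs.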

The nature of assay [13]: cAMP Responsive Elements (CRE) small molecule agonists, cell-based qHTS assay (AID 1963590). A digest of the protocol: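 Beta-lactamase reporter readout: LiveBLAzer B/G FRET substrate, 2 h at room temperature, added after 3 h compound treatment of CRE-bla HEK 293T cells at 37 C/5% CO2.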
A short description of assay [14]: cAMP Responsive Elements (CRE) small molecule antagonists, cell-based qHTS assay (AID 1963591; active = well fitted inhibition curve with a large enough effect in the signal ratio in the repeat runs, not every such curve was filed as active; the % refers to the signal ratio). A digest of the protocol:
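HEK293T CRE-bla; 18 h preincubation; compound pin-transfer; NKH477 0.25 uM final, 3 h, 37 C; LiveBLAzer FRET substrate 2 h RT.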

The target of assay [15] is Beta-2 adrenergic receptor (Homo sapiens) (UniProt P07550). Description: Adrenergic beta2 receptor (ADRB2) small molecule antagonists, cell-based qHTS assay (AID 1963592). Note: series mostly up to about 92 µM; nearly all actives have a fitted effect of over 50% in size. The procedure, abridged: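 Assay format: CHO-ADRB2 cells, 18-20hr seeding at 37C/5% CO2, then compound plus 1nM isoproterenol agonist mix for 0.5hr RT. Homogeneous time-resolved fluorescence cAMP detection after 1hr, expressed as 665/615 nm ratio.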
Sequence of Beta-2 adrenergic receptor (Homo sapiens) (P07550 whole entry, looked up): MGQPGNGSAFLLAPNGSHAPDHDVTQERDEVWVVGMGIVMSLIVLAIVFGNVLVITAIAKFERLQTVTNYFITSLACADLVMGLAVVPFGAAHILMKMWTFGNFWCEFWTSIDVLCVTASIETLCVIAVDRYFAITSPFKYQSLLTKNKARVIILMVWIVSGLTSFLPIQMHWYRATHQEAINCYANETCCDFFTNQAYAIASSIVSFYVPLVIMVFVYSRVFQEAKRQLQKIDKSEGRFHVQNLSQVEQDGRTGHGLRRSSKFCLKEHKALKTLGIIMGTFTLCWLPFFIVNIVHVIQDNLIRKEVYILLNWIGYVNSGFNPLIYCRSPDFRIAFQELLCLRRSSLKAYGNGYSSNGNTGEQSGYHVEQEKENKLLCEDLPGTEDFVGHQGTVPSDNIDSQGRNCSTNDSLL

Assay [16] has the same target. Briefly: Adrenergic beta2 receptor (ADRB2) small molecule agonists, cell-based qHTS assay (AID 1963593).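 Note: CHO cells stably overexpressing human ADRB2.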 A digest of the protocol:
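CHO cells stably over-expressing ADRB2 were plated overnight at 37C, then dosed with compounds plus a stimulation mix containing 100uM IBMX and 25uM Ro-20-1724 for 0.5hr at room temperature. cAMP was measured by HTRF competition, 1hr.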

For assay [17], the target named is D(2) dopamine receptor (Homo sapiens) (UniProt P14416). Description: Dopamine D2 receptor (DRD2) small molecule agonists, cell-based qHTS assay (AID 1963594). Note: nearly all actives have a fitted effect of over 35% in size. A digest of the protocol:
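HEK293 cells stably expressing human DRD2, pre-treated with PDE inhibitor Ro20-1724 (0.1 mM final) and compound 10 min at room temperature, then stimulated with NKH477 (200nM […]) for 30 min. cAMP read by HTRF (665/620 nm).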

The target is the same in assay [18]. Description: Dopamine D2 receptor (DRD2) small molecule antagonists, cell-based qHTS assay (AID 1963595; active = well fitted inhibition curve with a large enough effect in the signal ratio in the repeat runs, with a control signal flat; the % refers to the signal ratio). A digest of the protocol:
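HTRF cAMP read-out at 665 and 620 nm emission (340 nm excitation). Antagonist mode: compounds were tested against 12 nM quinpirole in DRD2-HEK293 cells, with 200 nM NKH477 raising cAMP and 0.1 mM Ro20-1724 blocking its breakdown.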

The nature of assay [19]: p53 small molecule agonists, cell-based qHTS assay (AID 1963582; active = well fitted activation curve with a large enough effect in the signal ratio in the repeat runs, not every such curve was filed as active; the % refers to the signal ratio). A digest of the protocol: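 Fluorescence intensity read-out of a beta-lactamase reporter under a p53 response element. Cells were exposed to DMSO-dissolved compounds for 16 h at 37 C, then developed with FRET substrate for 2 h at RT.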

Sequence of D(2) dopamine receptor (Homo sapiens) (P14416 whole entry, looked up): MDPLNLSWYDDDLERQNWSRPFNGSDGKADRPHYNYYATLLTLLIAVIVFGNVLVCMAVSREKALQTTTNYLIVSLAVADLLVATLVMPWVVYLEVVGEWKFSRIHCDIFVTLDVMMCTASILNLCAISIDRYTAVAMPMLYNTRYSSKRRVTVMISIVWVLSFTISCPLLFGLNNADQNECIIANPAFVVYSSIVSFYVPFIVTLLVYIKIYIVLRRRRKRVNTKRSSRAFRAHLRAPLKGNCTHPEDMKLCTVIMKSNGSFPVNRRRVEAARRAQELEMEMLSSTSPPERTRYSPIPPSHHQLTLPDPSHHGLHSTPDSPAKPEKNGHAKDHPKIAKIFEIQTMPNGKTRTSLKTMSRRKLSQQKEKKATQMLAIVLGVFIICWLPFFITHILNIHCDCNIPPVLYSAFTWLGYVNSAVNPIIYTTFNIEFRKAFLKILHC
Sequence of Muscarinic acetylcholine receptor M1 (Homo sapiens) (P11229 whole entry, looked up): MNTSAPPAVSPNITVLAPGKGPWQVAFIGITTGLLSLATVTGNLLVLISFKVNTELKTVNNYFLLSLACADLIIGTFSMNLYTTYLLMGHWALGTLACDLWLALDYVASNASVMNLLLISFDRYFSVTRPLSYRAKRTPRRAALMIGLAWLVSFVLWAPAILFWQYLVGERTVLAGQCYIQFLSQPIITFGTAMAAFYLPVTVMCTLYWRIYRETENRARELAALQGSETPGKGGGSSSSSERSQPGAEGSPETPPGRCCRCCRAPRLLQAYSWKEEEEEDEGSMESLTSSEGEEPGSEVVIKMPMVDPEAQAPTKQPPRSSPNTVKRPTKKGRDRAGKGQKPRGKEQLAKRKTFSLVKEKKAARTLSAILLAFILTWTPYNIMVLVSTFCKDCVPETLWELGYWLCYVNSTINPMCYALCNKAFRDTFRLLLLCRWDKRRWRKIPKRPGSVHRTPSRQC
Sequence of 5-hydroxytryptamine receptor 2A (Homo sapiens) (P28223 whole entry, looked up): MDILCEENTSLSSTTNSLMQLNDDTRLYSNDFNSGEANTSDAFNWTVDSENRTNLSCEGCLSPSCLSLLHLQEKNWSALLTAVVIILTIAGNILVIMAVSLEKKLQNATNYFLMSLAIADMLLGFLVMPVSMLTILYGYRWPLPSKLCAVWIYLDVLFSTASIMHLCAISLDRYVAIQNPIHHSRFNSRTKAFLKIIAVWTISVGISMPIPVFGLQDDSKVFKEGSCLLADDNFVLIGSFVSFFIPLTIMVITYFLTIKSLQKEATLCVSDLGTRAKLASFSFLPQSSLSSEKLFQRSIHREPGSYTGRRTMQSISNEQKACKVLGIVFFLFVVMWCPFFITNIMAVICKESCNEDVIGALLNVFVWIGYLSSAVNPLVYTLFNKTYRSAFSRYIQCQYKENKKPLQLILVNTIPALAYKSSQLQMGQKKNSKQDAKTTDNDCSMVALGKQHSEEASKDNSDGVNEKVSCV
Sequence of KiSS-1 receptor (Homo sapiens) (Q969F8 whole entry, looked up): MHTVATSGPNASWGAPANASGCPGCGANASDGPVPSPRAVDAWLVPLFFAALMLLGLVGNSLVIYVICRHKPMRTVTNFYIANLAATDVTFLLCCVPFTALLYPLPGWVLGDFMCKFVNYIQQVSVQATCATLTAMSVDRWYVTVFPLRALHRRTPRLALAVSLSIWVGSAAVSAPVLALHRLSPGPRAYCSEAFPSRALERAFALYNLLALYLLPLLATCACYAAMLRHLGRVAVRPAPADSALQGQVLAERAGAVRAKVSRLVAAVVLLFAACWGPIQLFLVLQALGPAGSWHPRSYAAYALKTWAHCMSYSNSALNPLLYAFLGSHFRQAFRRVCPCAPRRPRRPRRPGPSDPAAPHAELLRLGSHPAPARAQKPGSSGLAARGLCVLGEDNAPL

As for `O=C(Oc1ccccc1)c1ccccc1O`, the Potency entry in assay [1], in assay [3], in [4], in assay [5], in assay [7] and in assay [8] was “inactive” in each case. Further, the Potency entry in assay [9], in assay [10], in assay [11], in assay [12], in assay [13] and in assay [14] was “inactive” in each case. In addition, the Potency entry in assay [15], in assay [16], in assay [17] and in assay [18] was “inactive” each time. Also, the Potency result in assay [2] was “inactive and 68.6 µM (active)”; in assay [6], “inactive and 40.8 µM (active)”.
Consider `CNC(=O)Oc1ccc2c(c1)[C@]1(C)CCN(C)[C@@H]1N2C`, for which the Potency entry in assay [1], in assay [2], in assay [3], in [4], in assay [5] and in assay [6] was “inactive” throughout. For the same molecule, the Potency result in [8], in assay [19], in assay [13], in [14], in [15] and in assay [16] was “inactive” each time. Moreover, the Potency entry in [17] and in assay [18] was “inactive” each time.
Regarding `Cc1c(N(C)C)c(=O)n(-c2ccccc2)n1C`, the Potency result in [1], in assay [3], in [4], in assay [5], in assay [6] and in assay [7] was “inactive” each time. The Potency entry in assay [8], in [9], in [10], in assay [11], in assay [12] and in assay [13] was “inactive” each time. For the same molecule, the Potency entry in assay [14], in assay [15], in assay [16], in assay [17] and in assay [18] was “inactive” each time. Besides, the Potency in assay [2] is 69.8 µM (active) and inactive.
With `CC[N+](CC)(CC(=O)Nc1c(C)cccc1C)Cc1ccccc1`, the Potency result in [1], in [2], in assay [3], in assay [4], in assay [5] and in assay [6] was “inactive” each time. For the same molecule, the Potency result in assay [7], in assay [8], in assay [9], in [10], in assay [11] and in assay [13] was “inactive” each time. In addition, the Potency result in [14], in assay [15], in [17] and in assay [18] was “inactive” each time.
Turning to `Cc1ccc(S(=O)(=O)NC(=O)NN2CCCCCC2)cc1`, the Potency result in [1], in assay [2], in [3], in assay [4], in assay [5] and in assay [6] was “inactive” throughout. Further, the Potency result in assay [7], in assay [8], in [13], in assay [15], in assay [16] and in assay [17] was “inactive” in each case. Also, in assay [18], the Potency entry was “inactive”.
As to `CC(C)c1cccc(C(C)C)c1`, the Potency result in assay [1], in assay [2], in assay [3], in [4], in [5] and in assay [6] was “inactive” throughout. In addition, the Potency result in [7], in assay [8], in assay [9], in assay [10], in [11] and in [12] was “inactive” each time. In addition, the Potency result in [13], in assay [15], in assay [16], in assay [17] and in [18] was “inactive” in each case.
Consider `NC(=O)N1c2ccccc2C=Cc2ccccc21`, for which the Potency entry in assay [1], in assay [2], in assay [3], in assay [4], in assay [5] and in assay [6] was “inactive” throughout. The Potency result in assay [7], in assay [13], in [14], in assay [15], in [17] and in [18] was “inactive” each time.
For the molecule `O=C(O)CCC(=O)O`, the Potency result in assay [1], in [2], in assay [3], in assay [4], in assay [5] and in assay [6] was “inactive” in each case. Also, the Potency result in [7], in assay [9], in assay [10], in [11], in [12] and in [13] was “inactive” throughout. In addition, the Potency result in [14], in [15], in assay [16], in assay [17] and in [18] was “inactive” throughout. Besides, in assay [8], the Potency is 42.1 µM (active) and inactive.

Source of the values: PubChem BioAssay (Tox21).
